Measured values from the supplement of paper PMC13172266.
Counter-ions that a name gives are not always drawn.

Tests used:
Test in all cases: cell proliferation relative to vehicle (% of vehicle); higher = less growth inhibition
Details in all cases: 72 h
[1] = test system: U2932 TK216-resistant clone 2
Procedure, shortened: (§1)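 A targeted inhibitor library of 348 compounds was tested on the ABC-DLBCL line U2932, both parental and two clones made resistant to an ETS-targeting agent by repeated exposure over almost a year. Cells were grown at 37°C and 5% CO2 in medium with 10% FBS, then treated at 500 nM or 50 nM for 72 h. MTT was added for 4 h, stopped with 25% SDS, and absorbance was read on a Cytation 3. Proliferation is reported as percent of proliferating cells relative to vehicle (DMSO).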

[2] = test system: U2932 TK216-resistant clone 3
Procedure, shortened: as §1

U2932 parental = test system: U2932 parental
Procedure, shortened: as §1

Row | Structure (SMILES) | cell proliferation ([1]; 50 nM) | cell proliferation ([1]; 500 nM) | cell proliferation ([2]; 50 nM) | cell proliferation ([2]; 500 nM) | cell proliferation (U2932 parental; 50 nM) | cell proliferation (U2932 parental; 500 nM)
1 | O=S(=O)(O)CCS [Mesna] | 110 | 116 | 101 | 103 | 95.4 | 103
2 | CN[C@@H](C)C(=O)N[C@H]1CN(C(=O)CC(C)C)CC[C@H]2CC[C@@H](C(=O)NC(c3ccccc3)c3ccccc3)N2C1=O | 106 | 111 | 94.6 | 105 | 94 | 103
3 | Nc1nccc2c1ncn2C1C=C(CO)C(O)C1O (stereo not drawn) [3-Deazaneplanocin A (DZNeP)] | 103 | 86.2 | 102 | 82.1 | 98.1 | 81.5
4 | O=C(O)c1ccc(O)c2ncccc12 | 104 | 107 | 101 | 99.2 | 106 | 105
5 | O=C(NCc1ccncc1)C12CC3CC(C1)CC(c1ccc(Cl)cc1)(C3)C2 | 105 | 91.5 | 105 | 98.3 | 98.2 | 98.2
6 | Cc1ccc(NC(=O)c2ccc(CN3CCN(C)CC3)cc2)cc1Nc1nc(-c2cccnc2)cs1 [Masitinib (AB1010)] | 95.6 | 83.5 | 100 | 86.2 | 92.5 | 92.7
7 | COc1ccc(C(=O)C2CCN(CC(=O)N(Cc3nc4c(c(=O)[nH]3)COCC4)CC3CC3)CC2)cc1 | 99.7 | 95.3 | 92.2 | 93.6 | 97.7 | 97.5
8 | CC[C@@]1(O)C(=O)OCc2c1cc1n(c2=O)Cc2cc3cc(O)ccc3nc2-1 [(S)-10-Hydroxycamptothecin] | 4.11 | 1.46 | 7.4 | 5.84 | 2.21 | 0.765
9 | C[C@@H](Oc1cc(-n2cnc3ccc(CN4CCN(C)CC4)cc32)sc1C(N)=O)c1ccccc1C(F)(F)F | 8.44 | 10 | 5.99 | 14.8 | 8 | 10.6
10 | CCCCCCNC(=O)n1cc(F)c(=O)[nH]c1=O [Carmofur] | 98.3 | 101 | 104 | 99.8 | 102 | 103
11 | CCCCCCCCc1ccc(CCC(N)(CO)CO)cc1 [Fingolimod (FTY720) HCl] | 99.3 | 102 | 99.6 | 96.1 | 98.3 | 94.8
12 | Cc1ccc(-c2cc(C(F)(F)F)nn2-c2ccc(S(N)(=O)=O)cc2)cc1 [Celecoxib] | 99.8 | 95.6 | 104 | 98.7 | 101 | 100
13 | CC[C@]1(O)C[C@H]2CN(CCc3c([nH]c4ccccc34)[C@@](C(=O)OC)(c3cc4c(cc3OC)N(C=O)[C@H]3[C@@](O)(C(=O)OC)[C@H](OC(C)=O)[C@]5(CC)C=CCN6CC[C@]43[C@@H]65)C2)C1 [Vincristine sulfate] | 9.22 | 10 | 7.89 | 9.97 | 10.4 | 13.4
14 | CS(=O)(=O)CCNCc1ccc(-c2ccc3ncnc(Nc4ccc(OCc5cccc(F)c5)c(Cl)c4)c3c2)o1 | 101 | 85.9 | 94.2 | 84.4 | 96.6 | 97.3
15 | COc1ccc(C2=N[C@@H](c3ccc(Cl)cc3)[C@@H](c3ccc(Cl)cc3)N2C(=O)N2CCNC(=O)C2)c(OC(C)C)c1 [Nutlin-3a] | 110 | 102 | 99.8 | 99.2 | 104 | 104
16 | c1ccc(Cn2c(-c3ccc(OC[C@H](C4CCNCC4)n4c(-c5ccccc5)nc5ccccc54)cc3)nc3ccccc32)cc1 [Deltarasin] | 102 | 88 | 98.8 | 83.6 | 103 | 91.4
17 | O=C(CCCCCCC(=O)Nc1ccccc1)NO [Vorinostat (SAHA, MK0683)] | 108 | 91.3 | 107 | 88.9 | 98.2 | 81.6
18 | Cc1nc(N)sc1-c1ccnc(Nc2ccc(N3CCOCC3)cc2)n1 | 91.2 | 103 | 99.5 | 103 | 103 | 95.8
19 | C=CCn1c(=O)c2cnc(Nc3ccc(N4CCN(C)CC4)cc3)nc2n1-c1cccc(C(C)(C)O)n1 | 89.6 | 20.5 | 99.7 | 38.7 | 94.7 | 33.1
20 | CCS(=O)(=O)N1CC(CC#N)(n2cc(-c3ncnc4[nH]ccc34)cn2)C1 | 107 | 118 | 111 | 104 | 104 | 105
21 | OCCn1cc(-c2ccc3c(c2)CC/C3=N\O)c(-c2ccncc2)n1 | 105 | 106 | 97 | 91.9 | 105 | 103
22 | CCN(c1cc(-c2ccc(CN3CCOCC3)cc2)cc(C(=O)NCc2c(C)cc(C)[nH]c2=O)c1C)C1CCOCC1 | 92.4 | 80.1 | 96.4 | 87.6 | 89.5 | 82.5
23 | CC[C@H](NC(=O)[C@H](C)NC)C(=O)N1C[C@@H](O)C[C@H]1Cc1c(-c2[nH]c3cc(F)ccc3c2C[C@@H]2C[C@H](O)CN2C(=O)[C@H](CC)NC(=O)[C@H](C)NC)[nH]c2cc(F)ccc12 [Birinapant] | 102 | 100 | 99.4 | 90.9 | 103 | 101
